An excerpt weighted towards active compounds, which were near 2.3% of everything screened.
PP5 inh: blocks human protein phosphatase 5 activity | P53041 | purified PP5c, OMFP substrate fluorescence | inhibition, % at 6.7 µM | hit rate 0.18% among 320,000;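 active = inhibition above the campaign's mean inhibition across all tested compounds plus 3 SD, cut at about 9.5% in these data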
Target sequence (P53041 whole entry, looked up): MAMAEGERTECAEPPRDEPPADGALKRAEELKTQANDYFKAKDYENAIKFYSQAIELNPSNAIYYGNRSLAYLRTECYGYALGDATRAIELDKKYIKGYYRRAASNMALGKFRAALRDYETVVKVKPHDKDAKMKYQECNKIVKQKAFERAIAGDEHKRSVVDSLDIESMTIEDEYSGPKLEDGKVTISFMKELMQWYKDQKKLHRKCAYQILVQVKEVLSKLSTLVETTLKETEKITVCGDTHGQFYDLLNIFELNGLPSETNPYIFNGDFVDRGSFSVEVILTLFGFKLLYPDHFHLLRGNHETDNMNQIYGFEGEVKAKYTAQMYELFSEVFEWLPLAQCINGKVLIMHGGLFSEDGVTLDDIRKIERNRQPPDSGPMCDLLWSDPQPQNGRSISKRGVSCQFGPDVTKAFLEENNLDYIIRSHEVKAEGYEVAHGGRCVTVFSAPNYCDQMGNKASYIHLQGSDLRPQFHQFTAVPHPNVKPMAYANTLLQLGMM
ZTA DNA inh: blocks Epstein-Barr virus ZTA, an EBNA-1 counter-screen; ZTA-DNA binding, fluorescence polarization; inhibition, % at 11 µM; hit rate 0.15% among 320,000; P03206; in the data active = inhibition above about 33%
EBNA-1 inhibitor: blocks EBNA-1 binding to DNA. EBNA-1 DNA binding, fluorescence polarization. inhibition, % at 14.8 µM. hit rate 0.34% among 300,000; in the data active = inhibition above about 28%
PP1 counter: PP1-alpha (human) inhibition in PP5 counter-screen. AID 2235. purified PP1alpha, OMFP fluorescence. P62136. inhibition, % at 6.7 µM. hit rate 0.9% among 320,000;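 active = inhibition above the mean inhibition of all tested compounds plus 3 SD, computed separately for each screening campaign, cut at about 15% in these data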
MsrA inh: inhibits bovine methionine sulfoxide reductase A; purified bovine MsrA, absorbance read-out; hit rate 0.75% among 360,000; inhibition, % at 15.5 µM; in the data active = inhibition above about 4.5%
MsrA act: activators of bovine methionine sulfoxide reductase A; purified bovine MsrA, absorbance read-out; activation, % at 10.6 µM; hit rate 0.3% among 360,000; AID 602163; in the data active = activation above about 7.5%
EBNA-1 inh conf: EBNA-1 (EBV) inhibition, confirmation; shares compounds with EBNA-1 inhibitor; Recombinant EBNA-1 DBD, Cy5-DNA fluorescence polarization; inhibition, % at 14.8 µM; hit rate 35% among 830;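 active = mean inhibition across replicates above a set limit taken from the earlier primary screen, cut at about 28% in these data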
ZTA counter trip: ZTA (EBV) inhibition, triplicate counter-screen; shares compounds with EBNA-1 inhibitor; Zta-ZRE DNA binding, Cy5 fluorescence polarization; inhibition, % at 11.1 µM; 830 tested, under 10 active;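 active = mean inhibition over triplicates above a set limit taken from the primary EBNA-1 screen, cut at about 37% in these data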;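 also: purified full length Zta protein with Cy5 labeled ZRE DNA probe; inhibitors lower polarization by freeing the labeled DNA probe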
Large screens that a line does not name were inactive (follow-up assays come after a bar, where shown); ! = not confirmed by another sample.

COCCOC(=O)c1c(NC(=O)COC(=O)Cc2cccc(OC)c2)sc(C(N)=O)c1C	EBNA-1 inhibitor 38.6 | EBNA-1 inh conf 98.3 | ZTA counter trip inactive
N=C1/C(=C/c2coc3ccccc3c2=O)C(=O)N=C2SC(c3ccco3)=NN12	none (no result: MsrA inh)
CCOC(=O)NN1C(=O)c2ccccc2NC1c1ccccc1 (stereo unspecified)	none
CC(C)NC(=O)C(Sc1ccccc1)c1ccccc1 (stereo unspecified)	EBNA-1 inhibitor 39.1 | EBNA-1 inh conf inactive | ZTA counter trip inactive
CCOC(=O)C1=C(C)Nc2nc(SCC)nn2C1c1ccc(OC)cc1 (stereo unspecified)	EBNA-1 inhibitor 32.5 | EBNA-1 inh conf inactive | ZTA counter trip inactive
COC(=O)c1ccccc1NC(=O)c1cnc2sccn2c1=O	none
COC(=O)c1c(C(=O)OC)c(-c2ccc(OC)cc2)n2c1CS(=O)(=O)C2	none
CS(=O)(=O)NNC(=O)c1csc(Cc2c(Cl)sc3ccc(Cl)cc23)n1	EBNA-1 inhibitor 39.9 | EBNA-1 inh conf 41.5 | ZTA counter trip inactive
O=C(CSc1ncccc1-c1nc2ccccc2[nH]1)N1CCc2ccccc21	EBNA-1 inhibitor 32.3 | EBNA-1 inh conf inactive | ZTA counter trip inactive
Cc1cc(NS(=O)(=O)c2ccc(NC(=O)c3ccco3)cc2)nc(C)n1	none
COc1cc2nc(NC(=O)c3ccccc3)sc(=O)c2cc1OC	none (no result: PP5 inh, ZTA DNA inh, EBNA-1 inhibitor, PP1 counter)
CN(C)c1ccc(C=c2c3ccccc3n3c2c2ccccc2[n+]3C)cc1	none (no result: PP5 inh, ZTA DNA inh, EBNA-1 inhibitor, PP1 counter)
CC1=CC2=NC(=O)/C(=C\c3ccc(-c4cccc(Cl)c4)o3)C(=N)N2O1	EBNA-1 inhibitor 29.4 | EBNA-1 inh conf inactive | ZTA counter trip inactive
CCc1noc(C)c1C(=O)Nc1nc2c(F)cc(F)cc2s1	none (no result: EBNA-1 inhibitor)
CC1=CC(=C(C#N)C#N)C=C(C)N1CCN1CCN(C(=O)Nc2ccc(Cl)c(Cl)c2)CC1	EBNA-1 inhibitor 75.8 | EBNA-1 inh conf 65.2 | ZTA counter trip inactive
O=c1c2ccccc2nnn1CSc1nnc(Nc2ccccc2)s1	EBNA-1 inhibitor 36.1 | EBNA-1 inh conf inactive | ZTA counter trip inactive
CC1CCCC(C)N1S(=O)(=O)c1ccc(NC(=O)CCn2cnc3ccccc3c2=O)cc1 (stereo unspecified)	EBNA-1 inhibitor 47.9 | EBNA-1 inh conf 52.5 | ZTA counter trip inactive
CC#CCN1c2ccccc2[C@]23C[C@@H](C(=O)OC)N(C(=O)NCCBr)C2=NC(C(=O)OC)=C(C(=O)OC)[C@H]13	none
Cc1cc(C(=O)OCC(=O)c2c(N)n(C)c(=O)n(C)c2=O)c(C)n1-c1ccccc1	EBNA-1 inhibitor 40.9 | EBNA-1 inh conf 81.8 | ZTA counter trip inactive
COc1ccc(N2CCN(C(=O)c3ccccc3N(C)S(=O)(=O)c3ccc(C)cc3)CC2)cc1	none (no result: PP5 inh, ZTA DNA inh, EBNA-1 inhibitor, PP1 counter)
CC(=O)c1sc(NC(=O)COc2ccc(Br)cc2)nc1C	EBNA-1 inhibitor 42.7 | EBNA-1 inh conf inactive | ZTA counter trip inactive
Cc1cccc(/C=N/N2CCN(c3ccccc3)CC2)c1	none
Cc1c(C#N)c(N)nc2c3c(sc12)NC(=O)CC3c1ccccc1 (stereo unspecified)	EBNA-1 inhibitor 62.7 | EBNA-1 inh conf inactive | ZTA counter trip inactive
COc1ccc(OC)c(NC(=O)C2CCCN(S(=O)(=O)c3ccc(-n4cnnn4)cc3)C2)c1 (stereo unspecified)	EBNA-1 inhibitor 49 | EBNA-1 inh conf 41 | ZTA counter trip inactive
Cc1cccc(C)c1NC(=O)C(NC(=O)CN1C(=O)c2ccccc2C1=O)c1ccccc1 (stereo unspecified)	EBNA-1 inhibitor 29.4 | EBNA-1 inh conf inactive | ZTA counter trip inactive
Cc1sc2ncnc(SCC(=O)NNC(=O)COc3cccc4ccccc34)c2c1C	EBNA-1 inhibitor 119.0 | EBNA-1 inh conf 97.9 | ZTA counter trip inactive
COc1ccc2c(c1)C1(Nc3ccccc3-c3nc4ccccc4n31)C(=O)N2C (stereo unspecified)	none
O=C(O)c1ccc(/C=N/Nc2nc3ccccc3[nH]2)cc1	none
COC(=O)c1ccc(NC(=O)Cn2c(-c3nonc3N)nc3ccccc32)cc1	none
NC(=O)CC(NC(=O)c1ccccc1)c1ccc(NCCN2CCCCC2)c([N+](=O)[O-])c1 (stereo unspecified)	none
COc1c2c(c(C)c3c1C(=O)OC3)O[C@@]1(C)CC[C@@]3(O)C(C)(C)OC(=O)CC[C@]3(C)[C@H]1C2	none
O=C1OCC/C1=C\NCCCN/C=C1\CCOC1=O	none (no result: PP5 inh, ZTA DNA inh, EBNA-1 inhibitor, PP1 counter)
O=C1S/C(=C\c2ccccc2)C(=O)N1CC(O)Cn1c2ccccc2c2ccccc21 (stereo unspecified)	EBNA-1 inhibitor 30.0 | EBNA-1 inh conf inactive | ZTA counter trip inactive
CCS(=O)(=O)N1CCN(S(=O)(=O)c2ccc(S(=O)(=O)NC3CC3)cc2)CC1	EBNA-1 inhibitor 47.8 | EBNA-1 inh conf 43.6 | ZTA counter trip inactive
CC1CCN(S(=O)(=O)c2ccc(-c3nnc(SCc4cccnc4)o3)cc2)CC1	EBNA-1 inhibitor 44.3 | EBNA-1 inh conf inactive | ZTA counter trip inactive
CC1CC(C)CN(C(=O)c2cccc(S(=O)(=O)Nc3cc(C(F)(F)F)ccc3Cl)c2)C1 (stereo unspecified)	EBNA-1 inhibitor 29.6 | EBNA-1 inh conf inactive | ZTA counter trip inactive
O=C(NCC1CCN(C(=O)C(=O)c2cccs2)CC1)c1cccnc1	none (no result: PP5 inh, ZTA DNA inh, EBNA-1 inhibitor, PP1 counter, MsrA act)
CC(OCc1ccccc1)C(NC(=O)OC(C)(C)C)C(=O)NCC1CCCO1 (stereo unspecified)	EBNA-1 inhibitor 46.1 | EBNA-1 inh conf inactive | ZTA counter trip inactive
O=C(NNS(=O)(=O)c1ccc(Br)cc1)c1ccccc1-n1cccc1	none
CN(C)/C=N/c1nc2nccc(-c3cccc(Cl)c3)n2n1	none
O=C(Cc1ccc(NC(=O)C2CCCN(C(=O)CCc3ccccc3)C2)cc1)Nc1cccc(C(=O)N2CCCC2)c1 (stereo unspecified)	none (no result: PP5 inh, ZTA DNA inh, EBNA-1 inhibitor, PP1 counter)
COc1ccccc1/C=C/C(=O)OCC(=O)c1c(N)n(C)c(=O)n(C)c1=O	EBNA-1 inhibitor 48 | EBNA-1 inh conf inactive | ZTA counter trip inactive
Cc1ccc(/C=N/NC(=O)c2c[nH]c3ccccc23)s1	none
O=C(CCCCCNc1nc(=S)[nH]c2ccccc12)NCCc1c[nH]c2ccccc12	none
O=C(Cn1c(-c2ccccc2Cl)nc2ccccc21)Nc1cccc(Cl)c1	none
COC(=O)c1sc(NC(=O)COc2ccc(OC)cc2)nc1C	EBNA-1 inhibitor 30.1 | EBNA-1 inh conf inactive | ZTA counter trip inactive
CCOC(=O)Cc1csc(NC(=O)CSc2nc(N)c3c(C)c(C)sc3n2)n1	EBNA-1 inhibitor 169 | EBNA-1 inh conf inactive | ZTA counter trip inactive
Cc1ccc(NC(=O)Cc2nnc(SCC(=O)NC3CCCC3)n2C)cc1C	none
O=C(NCc1cccs1)C1CCC(CNS(=O)(=O)c2ccc(Br)s2)CC1 (stereo unspecified)	none
Cc1cc(C(=O)CSc2nnnn2-c2ccccc2)c(C)n1CC1CCCO1 (stereo unspecified)	EBNA-1 inhibitor 151.3 | EBNA-1 inh conf 92.8 | ZTA counter trip inactive
